PubChem BioAssay AID777 (Sanford-Burnham Center for Chemical Genomics, 2007)
The campaign covered roughly 96,000 compounds. About 19,000 (20%) were called active. The list is a sample of the results. A number with no mark means an inactive call.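 Rule for the calls: active = blocking of liver enzyme CYP2C9 beyond about 50% at 5 µM (limit read from the data); inactive = the rest.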

target: Cytochrome P450 2C9 (Homo sapiens) (UniProt P11712); experiment: blockers of cytochrome P450 2C9 activity – biochemical, luminescence, ADME assay, primary screen (AID 777); conditions: CYP2C9 Supersomes, luciferin-H conversion, at 5 µM, hits give high values
Sequence (P11712 whole entry, looked up): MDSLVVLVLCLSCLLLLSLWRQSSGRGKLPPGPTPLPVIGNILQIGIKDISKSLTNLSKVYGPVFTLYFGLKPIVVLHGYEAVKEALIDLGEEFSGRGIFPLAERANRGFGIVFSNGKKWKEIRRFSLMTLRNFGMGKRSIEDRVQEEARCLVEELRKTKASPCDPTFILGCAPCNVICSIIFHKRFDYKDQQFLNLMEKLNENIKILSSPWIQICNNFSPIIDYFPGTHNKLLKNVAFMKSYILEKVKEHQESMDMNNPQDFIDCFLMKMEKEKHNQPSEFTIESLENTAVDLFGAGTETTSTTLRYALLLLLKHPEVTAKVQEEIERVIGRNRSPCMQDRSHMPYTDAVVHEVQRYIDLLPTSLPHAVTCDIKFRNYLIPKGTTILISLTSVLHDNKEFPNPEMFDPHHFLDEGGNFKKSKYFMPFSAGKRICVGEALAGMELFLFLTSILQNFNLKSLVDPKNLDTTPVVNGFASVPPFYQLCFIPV

Question: How did the inhibition turn out when O=C(CSc1nnc(Cc2ccccc2)n1-c1ccccc1)N1CCOCC1 was run?
Answer: Its inhibition is 3.8%.

Question: With O=C(CCn1c(=O)[nH]c2ccccc2c1=O)NCCCN1CCN(c2cccc(Cl)c2)CC1 as the compound, how does the inhibition read?
Answer: The inhibition was 29.1%.

Question: For CN(Cc1nc2ccccc2c(=O)[nH]1)Cc1cc(=O)oc2ccc3ccccc3c12, which inhibition is on record?
Answer: The inhibition was 34.3%.

Question: Which inhibition does the source give for O=C(Nc1nnc(SCc2ccccc2)s1)c1ccco1 here?
Answer: Its inhibition is 6.2%.

Question: Which inhibition does the source give for Cc1nc(N2CCOCC2)nc2c1CCCC2 here?
Answer: The inhibition was -1.5%.

Question: N#Cc1ccccc1-n1c(N)c(C(=O)N2CCCC2)sc1=S was tested. Which inhibition did it give?
Answer: Its inhibition is 69.3% (active).

Question: For CC(=O)OCc1cc(=O)n(C)c(=O)n1C, which inhibition is on record?
Answer: The inhibition was -5.9%.

Question: Which inhibition does the source give for C=CCn1c(SCc2c(C)noc2C)nc2sc3c(c2c1=O)CCC(C)C3 (configuration not stated) here?
Answer: Its inhibition is 92.7% (active).

Question: COC(=O)c1ccc(NC(=O)c2ccccc2NS(=O)(=O)c2ccccc2)cc1 was tested. Which inhibition did it give?
Answer: Its inhibition is 96.1% (active).

Question: How did the inhibition turn out when COc1cccc(Oc2ccc(N)cc2)c1 was run?
Answer: Its inhibition is 4.7%.

Question: O=C1c2ccccc2C(=O)N1CCC(c1ccccc1)c1ccco1 (configuration not stated) was tested. Which inhibition did it give?
Answer: The inhibition was 40.2%.

Question: How did the inhibition turn out when CC(C(=O)Nc1ccc(F)c(F)c1F)N1CCCCCC1 (configuration not stated) was run?
Answer: Its inhibition is 13.7%.

Question: How did the inhibition turn out when COc1cc(C(=O)OC(C)C(=O)NCC2CCCCC2)cc(NC(=O)c2ccco2)c1OC (configuration not stated) was run?
Answer: Its inhibition is 81.6% (active).

Question: With CC(=O)c1c(C)c[nH]c1C as the compound, how does the inhibition read?
Answer: Its inhibition is -23.3%.

Question: Which inhibition does the source give for c1ccc(CCN2CN=C(Nc3nc4ccccc4o3)NC2)cc1 here?
Answer: The inhibition was 6.5%.

Question: COC(=O)c1ccc(Cc2ccccc2)o1 was tested. Which inhibition did it give?
Answer: Its inhibition is -29.6%.

Question: How did the inhibition turn out when N#C/C(=C(\O)CCl)c1nnc2n1CCCCC2 was run?
Answer: The inhibition was 3.8%.

Question: Which inhibition does the source give for N=c1c2c(-c3ccccc3)c(-c3ccccc3)oc2ncn1Cc1ccco1 here?
Answer: Its inhibition is 45.2%.

Question: CN1c2ccccc2-c2nc3ccccc3n2C1c1ccco1 (configuration not stated) was tested. Which inhibition did it give?
Answer: The inhibition was 45.9%.

Question: Cc1nc(-c2ccccc2)sc1C(=O)/C=C/c1ccccc1 was tested. Which inhibition did it give?
Answer: The inhibition was 15.9%.

Question: With Cn1c(=O)n(C)c2cc(C(=O)Nc3ccc4c(c3)OCO4)ccc21 as the compound, how does the inhibition read?
Answer: Its inhibition is -11.4%.

Question: How did the inhibition turn out when CC(Sc1sc(=S)sc1SC(C)C(=O)O)C(=O)O (configuration not stated) was run?
Answer: The inhibition was 10.2%.

Question: With COc1ccc(C(F)(F)F)cc1N/C=C\c1nnnn1-c1ccc(C)cc1 as the compound, how does the inhibition read?
Answer: Its inhibition is 44.6%.

Question: S=c1[nH]nc(CSCc2ccc(Cl)cc2Cl)n1-c1ccccc1 was tested. Which inhibition did it give?
Answer: The inhibition was 76.5% (active).

Question: How did the inhibition turn out when Cn1c(Cc2cccc3ccccc23)nnc1SCC(=O)N1CCN(c2cccc(Cl)c2)CC1 was run?
Answer: Its inhibition is -15.6%.

Question: For Cc1ccc(S(=O)(=O)N2CC(=O)Nc3ccccc32)cc1C, which inhibition is on record?
Answer: Its inhibition is -50.4%.

Question: Which inhibition does the source give for Cc1cccc(COc2ccccc2/C=N/Nc2ccc([N+](=O)[O-])cc2)c1 here?
Answer: The inhibition was 43.5%.

Question: With Cc1cccc(NC(=O)CN2C(=O)CNC2=O)c1 as the compound, how does the inhibition read?
Answer: The inhibition was -16.3%.

Question: For COCCOC(=O)C1=C(C)Nc2nc(C)nn2C1c1ccccc1 (configuration not stated), which inhibition is on record?
Answer: Its inhibition is 16.7%.

Question: O=C(NCc1ccco1)c1nc2ncccn2n1 was tested. Which inhibition did it give?
Answer: The inhibition was -9.7%.

Question: Which inhibition does the source give for CCCCC(=O)Nc1nc(C)c(-c2csc(Nc3ccc(Cl)cc3)n2)s1 here?
Answer: Its inhibition is 57.3% (active).

Question: For COc1ccc(-c2cc(C(F)(F)F)nc(NCc3cccnc3)n2)cc1, which inhibition is on record?
Answer: The inhibition was 55.3% (active).

Question: For O=C(c1cc(-c2ccc(O)cc2)on1)N1CCCc2ccccc21, which inhibition is on record?
Answer: Its inhibition is 55.3% (active).

Question: Which inhibition does the source give for COc1cccc(N(CC(=O)Nc2cccc(N(C)S(C)(=O)=O)c2)S(C)(=O)=O)c1 here?
Answer: The inhibition was 57.7% (active).

Question: How did the inhibition turn out when CC(C)N(C(=O)COC(=O)c1ccccc1C(=O)N1CCN(c2ccc(F)cc2)CC1)C(C)C was run?
Answer: Its inhibition is 39.5%.

Question: For CC(NC(=O)C1CCC(CNc2c(N3CCOCC3)c(=O)c2=O)CC1)c1ccccc1 (configuration not stated), which inhibition is on record?
Answer: Its inhibition is -6.7%.

Question: Which inhibition does the source give for CC(=O)NS(=O)(=O)c1ccc(NC(=S)NC(=O)C(C)(C)C)cc1 here?
Answer: Its inhibition is -22.1%.

Question: Which inhibition does the source give for Cc1cccc(NC(=O)c2ccc(OCC(=O)NCc3ccccc3)cc2)c1C here?
Answer: Its inhibition is -9.9%.

Question: How did the inhibition turn out when Cc1ccccc1NC(=O)NCc1ccco1 was run?
Answer: Its inhibition is -34.3%.

Question: CCC(=O)N1CCN=C1SCc1ccc(F)cc1 was tested. Which inhibition did it give?
Answer: The inhibition was 11%.

Question: COC(=O)c1ccc(COC(=O)c2c(C)nn(Cc3ccccc3Cl)c2Cl)o1 was tested. Which inhibition did it give?
Answer: The inhibition was 83.3% (active).

Question: With Cn1c2c(c(=O)n(C)c1=O)CN(Cc1ccco1)CN2 as the compound, how does the inhibition read?
Answer: Its inhibition is -11.6%.

Question: How did the inhibition turn out when NC(=O)C1(N2CCCCC2)CCN(C(=O)c2ccc(C#Cc3ccccc3)o2)CC1 was run?
Answer: The inhibition was 71.6% (active).

Question: How did the inhibition turn out when Cc1ccc(C(=O)NC2CC(C)(C)NC(C)(C)C2)c(C)c1 was run?
Answer: Its inhibition is -6.6%.

Question: For COc1ccc(OC)c(S(=O)(=O)N(C)CC(=O)N2CCN(c3ccccc3)CC2)c1, which inhibition is on record?
Answer: Its inhibition is 78.3% (active).

Question: CCOc1ccc(Cn2nnc(C(=O)NCc3ccccc3)c2N)cc1 was tested. Which inhibition did it give?
Answer: The inhibition was -2.2%.

Question: How did the inhibition turn out when CCCN(CCC)CCNC(=O)c1cc2c(C)nc3ccccc3c2o1 was run?
Answer: The inhibition was 8.6%.

Question: For CN(C)c1ccc(-n2cccc2/C=C2/SC(=Nc3ccc(F)cc3)NC2=O)cc1, which inhibition is on record?
Answer: Its inhibition is 5.1%.

Question: COc1ccc(C(=O)Nc2ccc3c(c2)OCO3)cc1OC was tested. Which inhibition did it give?
Answer: Its inhibition is 1.7%.

Question: Which inhibition does the source give for Cc1cc2c(c(=O)n1Cc1ccco1)C(c1ccccc1)C(C#N)=C(N)O2 (configuration not stated) here?
Answer: Its inhibition is 1.2%.

Question: With O=[N+]([O-])c1ccc(Oc2ccc(F)cc2Br)c2ccncc12 as the compound, how does the inhibition read?
Answer: The inhibition was 6.1%.

Question: How did the inhibition turn out when O=c1c(-c2ccccc2)coc2c(CN3CCOCC3)c(O)ccc12 was run?
Answer: Its inhibition is 7.7%.

Question: For COc1ccc(C(=O)NC(=O)CSc2nnc(-c3ccco3)n2-c2ccccc2)cc1, which inhibition is on record?
Answer: The inhibition was -13.3%.

Question: For N#Cc1ccc(-c2ccc(Cl)cc2)nc1Oc1ccc(F)cc1, which inhibition is on record?
Answer: The inhibition was 6.8%.

Question: Which inhibition does the source give for Cc1cc(Nc2ccccc2)n(CCC#N)n1 here?
Answer: Its inhibition is -12.2%.

Question: For COc1ccc(N2CCN(C(c3cc4ccc(C)cc4[nH]c3=O)c3nnnn3C3CCCC3)CC2)cc1 (configuration not stated), which inhibition is on record?
Answer: The inhibition was 75.7% (active).

Question: How did the inhibition turn out when COc1ccc(Cc2nnnn2CC(=O)O)cc1 was run?
Answer: Its inhibition is -11.9%.

Question: Which inhibition does the source give for COc1cc(/C=C2/C(=O)ON=C2C)ccc1OCc1ccccc1F here?
Answer: The inhibition was -5.4%.

Question: Which inhibition does the source give for COc1ccc(CCNC(=O)c2cc(-c3ccc4c(c3)OCO4)on2)cc1OC here?
Answer: The inhibition was 6.7%.

Question: Which inhibition does the source give for COc1ccc(CCNC(=O)CSc2nnc(CNC(=O)c3cccs3)o2)cc1OC here?
Answer: The inhibition was 17.8%.

Question: For O=c1onc(-c2cccs2)n1Cc1ccccc1, which inhibition is on record?
Answer: The inhibition was 4.9%.

Question: CC(=O)N1CSCC1C(=O)O (configuration not stated) was tested. Which inhibition did it give?
Answer: The inhibition was 6.7%.
